Screening data: PubChem, National Center for Advancing Translational Sciences (NCATS)
HT1080-NT tox = kills 2HG-producing HT-1080-NT fibrosarcoma cells; actives 1.6% (n = 360,000); Potency, µM (titrated, usually from 46.1 µM), without a hit: top-dose activity, negative = less viability, actives largely listed as cytotoxic; HT-1080-NT fibrosarcoma viability, CellTiter-Glo ATP luminescence, 48 h; AID 686970;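 further: NT is the 2HG producing partner of a matched IDH1 knockdown line; potency means the concentration at half of the fitted maximal effect; 0% = DMSO-treated cells and -100% = media-only wells without cells; nearly all actives have a fitted effect of over 55% in size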
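Fibrosarcoma NT cells, 750 per well in 5% FBS RPMI, were exposed to compound for 48 hours. Viability: CellTiter-Glo luminescence.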
DT40 TDP1 no CPT = qHTS for Inhibitors of human tyrosyl-DNA phosphodiesterase 1 (TDP1): qHTS in cells in absence of CPT | actives 15% (n = 420,000) | Potency, µM (titrated, usually from 46.2 µM), for inactives: top-dose activity change, negative = growth inhibition, most hits filed as inhibitors | AID 686978, 2013 | DT40 Tdp1-/- hTDP1 cells, no CPT, ATP luminescence, 48 h; further: potency means the concentration at half of the fitted maximal effect; nearly all actives have a fitted effect of over 55% in size
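Growth kinetics read by CellTiter-Glo luminescence after ≥48 hr at 37 °C. Cells: DT40 Tdp1-/- stably carrying human TDP1, 400 per well, compound exposure in the absence of CPT (DMSO vehicle).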
TDP1 cell CPT = DT40-hTDP1 cell growth loss with CPT. chicken DT40 Tdp1-/-;hTDP1 cells + 20 nM CPT, ATP luminescence, 48 h. Potency, µM (series often up to 46.2 µM), for the others: at the highest dose activity change, negative = growth inhibition, hits mostly inhibitors. actives 12% (n = 420,000). AID 686979; further: potency means the concentration at half of the fitted maximal effect; nearly all actives have a fitted effect of over 55% in size
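Chicken DT40 Tdp1-/- cells stably complemented with human TDP1 were seeded at 400 cells/well in medium containing 20 nM camptothecin, exposed to pin-transferred compounds, and grown at 37 °C for at least 48 hr. Viability was read as ATP luminescence.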
IL1B secr inh = inhibitors of inflammasome signaling (IL-1 beta secretion); AID 743279; THP-1 LPS/ATP IL-1B secretion, AlphaLISA, 16 h; active compounds read low; activity change, % at 57.5 µM; actives 4.7% (n = 360,000); in the data active means activity change below about -50%; inconclusive means mostly about -30% to -49%
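THP-1 cells pretreated 1 hr with compounds (up to 57.5 uM final), then stimulated with LPS (250 ng/mL final) plus ATP (1.25 mM final); secreted IL-1B measured by AlphaLISA after 16 hr, decreased signal indicating inhibition.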
HT1080 IDH1KD tx = toxicity to HT-1080 IDH1 knockdown cells (counter line); HT-1080 IDH1 knockdown viability, ATP luminescence, 48 h; Potency, µM (top dose mostly 46.1 µM), inactives show at the top dose activity, negative = toxicity, most hits filed as cytotoxic; actives 2% (n = 360,000);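 further: potency means the concentration at half of the fitted maximal effect; 0% = DMSO wells and -100% = cell-free medium wells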
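Knockdown cells (IDH1KD HT-1080) received compounds 2 h after plating at 750 cells/well and were kept 48 h at 37 °C in 5% FBS RPMI. A CellTiter-Glo luminescence read gave % activity for curve fitting.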
ELG1 DNA repair = blocks ELG1-dependent DNA repair in HEK293T cells. HEK293T ELG1-luciferase reporter, luminescence, 16 h; DNA damage induced by 5-fluorouridine. Potency, µM (titrated, usually from 46.1 µM), without a hit: at the top dose activity change, negative = inhibition, hits mostly inhibitors. actives 2.3% (n = 330,000); further: potency means the concentration at half of the fitted maximal effect; nearly all actives have a fitted effect of over 55% in size
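5-Fluorouridine DNA damage + compound/DMSO, 2,000 cells/well, 16 h, 37 °C/5% CO2. ONE-Glo, 30 min RT, luminescence. Readout = decrease in reporter signal.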
Active calls of the source: *; ? = inconclusive; nt = no result shown; [ ] = dose if it differs, or a comment. Rows were chosen to be rich in hits. Some 19% of all compounds tested hit in one or more screens of this group. Unless noted, the call rests on the fitted dose curve; in most records, active means well fitted curve in the direction sought with a large enough effect; inconclusive means small, poorly fitted or top-dose-only effect, or another doubt; inactive means no such curve, though single readings can be large; an effect the other way counts as inactive or inconclusive. Unless noted, on the % scale 0 is the no-effect control and ±100 the full control effect.

SMILES | HT1080-NT tox | DT40 TDP1 no CPT | TDP1 cell CPT | IL1B secr inh | HT1080 IDH1KD tx | ELG1 DNA repair
O=C1Nc2ccc(I)cc2C1=Cc1cc(Br)c(O)c(Br)c1 | nt | 11.2µM* | 10µM* | nt | nt | nt
Cc1cc(N(C)Cc2ccccc2)nc(-c2ccccc2)n1 | -15.4% | 25.9µM* | ? | 23.1 | ? | 2.3%
CN(CCCNC(=O)c1cc2c(=O)n(C)c3ccccc3c2s1)Cc1ccccc1 | nt | 14.6µM* | 4.61µM* | nt | nt | nt
CC(=O)Nc1nc2ccc(S(=O)(=O)N3CCCCC3)cc2s1 | 10.0% | -7.8% | -12.1% | 34.7 | -2.4% | -2.6%
O=C1CC(c2ccccc2)Oc2ccccc21 (stereo unspecified) | -21.2% | ? | ? | ? | -2.9% | nt
O=C(Nc1ccc(Cl)c(C(F)(F)F)c1)C1CCN(S(=O)(=O)c2cccc3nonc23)CC1 | nt | 5.17µM* | 13µM* | nt | nt | nt
Cn1nc2c3ccccc3n(Cc3ccccc3)c2nc1=S | -2.2% | ? | -18.1% | 7.3 | -2.4% | ?
CCc1ccc(-c2nc3cc(NC(=O)c4ccc(F)cc4)ccc3o2)cc1 | nt | ? | -15.0% | nt | nt | nt
O=S(=O)(Cc1ccccc1)N1CCN(Cc2ccccc2)CC1 | -8.2%[9.24 µM] | -16.7% | -29.6% | 0.0 | -4.0% | 4.2%
O=C1[C@H]2[C@@H]3CCN1CCC[C@@H]2C=C[C@@H]3c1ccc(Br)cc1 | -29.6% | 18.4µM* | ? | 41.7 | ? | nt
O=C(NCc1nc2ccccc2[nH]1)C1=C[C@H](C2CCCCC2)C[C@H](OCc2ccc(CO)cc2)O1 | ? | 16.4µM* | 11.6µM* | -12.8 | ? | ?
CCN(CC(=O)NCCc1ccc(S(N)(=O)=O)cc1)Cc1ccccc1 | 1.8% | -2.0% | -16.0% | -1.8 | -0.2% | -4.8%
COc1ccccc1N1CCN(C(c2cccs2)C(C)NC(=O)c2cccs2)CC1 (stereo unspecified) | -0.1% | 11.6µM* | 16.4µM* | -8.8 | 0.9% | ?
CCC1CN(C(=O)N2CCC(C(=O)NCCc3ccccc3Cl)CC2)c2cc(C)ccc2O1 (stereo unspecified) | nt | 20.6µM* | 16.4µM* | nt | nt | nt
O=C(Nc1ccc2c(c1)CCCN2C(=O)c1cccs1)c1ccccc1 | ? | 13µM* | 16.4µM* | -17.4 | ? | ?
Cc1ccccc1-c1cccc(CN2CCc3nnc(C(NS(C)(=O)=O)C(C)C)n3CC2)c1 (stereo unspecified) | nt | ? | -9.0%[9.04 µM] | nt | nt | nt
CCOc1cc(CN2CCN(S(=O)(=O)Cc3ccccc3)CC2)ccc1OC | 14.2% | 23.1µM* | -19.3% | 14.5 | -5.1% | -20.8%
CCN(CC)C(=O)c1ccc(S(=O)(=O)N2CCC(c3nc4ccccc4s3)CC2)cc1 | ? | 10.3µM* | 7.31µM* | ? | -15.9%[9.24 µM] | ?
CCCn1nc(NS(=O)(=O)c2cccc3nonc23)c2cc3cc(C)ccc3nc21 | -9.2% | -7.4% | -10.2% | -87.3* | -0.9% | ?
CCOc1ccc(NC(=O)Cn2cc(C(=O)c3ccc(OCC)cc3)c(=O)c3cc4c(cc32)OCCO4)cc1 | nt | 5.8µM* | 13µM* | nt | nt | nt
O=C(NCc1ccccc1)/C(=C/c1ccco1)NC(=O)c1ccco1 | 21.9% | 1.4% | -18.9% | 7.5 | 8.7% | 4.7%
